Columns and labels:
[1] = target: T1, Ephrin type-A receptor 3 (Homo sapiens) (UniProt P29320); conditions: at 10 µM
T1 sequence (whole entry): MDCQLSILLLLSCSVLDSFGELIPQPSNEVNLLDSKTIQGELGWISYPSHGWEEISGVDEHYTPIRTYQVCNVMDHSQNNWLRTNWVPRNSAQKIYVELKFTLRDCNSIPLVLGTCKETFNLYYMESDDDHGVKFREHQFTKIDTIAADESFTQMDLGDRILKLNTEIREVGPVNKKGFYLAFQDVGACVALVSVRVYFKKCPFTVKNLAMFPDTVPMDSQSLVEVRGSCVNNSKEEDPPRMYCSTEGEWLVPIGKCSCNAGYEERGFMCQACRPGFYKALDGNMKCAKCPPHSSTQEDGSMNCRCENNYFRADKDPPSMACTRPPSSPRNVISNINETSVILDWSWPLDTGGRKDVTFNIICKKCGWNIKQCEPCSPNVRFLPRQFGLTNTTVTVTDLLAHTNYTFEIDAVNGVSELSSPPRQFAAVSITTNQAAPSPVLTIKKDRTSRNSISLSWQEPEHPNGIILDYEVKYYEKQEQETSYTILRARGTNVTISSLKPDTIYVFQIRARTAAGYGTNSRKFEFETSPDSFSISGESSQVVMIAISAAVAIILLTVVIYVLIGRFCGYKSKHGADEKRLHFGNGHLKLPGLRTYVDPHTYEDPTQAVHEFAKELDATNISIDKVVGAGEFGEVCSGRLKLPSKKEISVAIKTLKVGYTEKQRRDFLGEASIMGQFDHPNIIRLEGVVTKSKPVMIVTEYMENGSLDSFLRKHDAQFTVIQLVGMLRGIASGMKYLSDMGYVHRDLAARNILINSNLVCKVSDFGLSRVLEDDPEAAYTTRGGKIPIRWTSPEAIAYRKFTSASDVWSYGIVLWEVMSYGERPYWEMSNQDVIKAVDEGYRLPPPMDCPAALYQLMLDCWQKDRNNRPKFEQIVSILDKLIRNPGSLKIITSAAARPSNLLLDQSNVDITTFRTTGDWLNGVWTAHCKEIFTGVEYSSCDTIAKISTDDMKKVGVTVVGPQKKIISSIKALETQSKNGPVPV

[2] = target: Ephrin type-A receptor 4 (Homo sapiens) (UniProt P54764); conditions: at 1 µM
Ephrin type-A receptor 4 (Homo sapiens), sequence (P54764 whole entry): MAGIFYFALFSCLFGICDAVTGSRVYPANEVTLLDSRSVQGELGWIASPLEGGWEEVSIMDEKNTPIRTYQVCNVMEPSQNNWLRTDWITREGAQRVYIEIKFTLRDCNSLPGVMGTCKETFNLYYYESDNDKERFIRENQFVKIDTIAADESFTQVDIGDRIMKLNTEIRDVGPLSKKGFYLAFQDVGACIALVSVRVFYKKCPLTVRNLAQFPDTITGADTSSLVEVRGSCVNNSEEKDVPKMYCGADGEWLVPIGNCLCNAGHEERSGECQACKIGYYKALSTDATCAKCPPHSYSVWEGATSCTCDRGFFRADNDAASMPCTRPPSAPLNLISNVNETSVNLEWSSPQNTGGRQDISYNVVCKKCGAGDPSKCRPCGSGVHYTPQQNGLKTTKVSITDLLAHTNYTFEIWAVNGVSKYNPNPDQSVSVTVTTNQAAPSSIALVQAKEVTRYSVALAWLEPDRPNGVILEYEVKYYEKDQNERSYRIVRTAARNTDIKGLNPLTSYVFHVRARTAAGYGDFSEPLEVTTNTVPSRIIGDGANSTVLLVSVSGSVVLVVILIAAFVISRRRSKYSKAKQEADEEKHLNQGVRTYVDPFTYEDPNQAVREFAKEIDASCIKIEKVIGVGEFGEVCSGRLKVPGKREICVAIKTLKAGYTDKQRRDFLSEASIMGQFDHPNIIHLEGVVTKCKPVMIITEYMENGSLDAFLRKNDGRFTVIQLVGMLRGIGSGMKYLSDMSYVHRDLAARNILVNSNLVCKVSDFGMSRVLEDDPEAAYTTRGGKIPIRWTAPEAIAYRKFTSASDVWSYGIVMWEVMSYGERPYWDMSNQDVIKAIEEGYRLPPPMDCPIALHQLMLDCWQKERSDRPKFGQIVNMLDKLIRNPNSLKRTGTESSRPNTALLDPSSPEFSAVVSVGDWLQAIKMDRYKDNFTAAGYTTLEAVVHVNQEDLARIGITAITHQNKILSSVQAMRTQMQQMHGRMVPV

[3] = target: Ephrin type-A receptor 4 (Homo sapiens) (UniProt P54764); conditions: at 10 µM
[4] = target: Ephrin type-A receptor 5 (Homo sapiens) (UniProt P54756); conditions: at 1 µM
Ephrin type-A receptor 5 (Homo sapiens), sequence (P54756 whole entry): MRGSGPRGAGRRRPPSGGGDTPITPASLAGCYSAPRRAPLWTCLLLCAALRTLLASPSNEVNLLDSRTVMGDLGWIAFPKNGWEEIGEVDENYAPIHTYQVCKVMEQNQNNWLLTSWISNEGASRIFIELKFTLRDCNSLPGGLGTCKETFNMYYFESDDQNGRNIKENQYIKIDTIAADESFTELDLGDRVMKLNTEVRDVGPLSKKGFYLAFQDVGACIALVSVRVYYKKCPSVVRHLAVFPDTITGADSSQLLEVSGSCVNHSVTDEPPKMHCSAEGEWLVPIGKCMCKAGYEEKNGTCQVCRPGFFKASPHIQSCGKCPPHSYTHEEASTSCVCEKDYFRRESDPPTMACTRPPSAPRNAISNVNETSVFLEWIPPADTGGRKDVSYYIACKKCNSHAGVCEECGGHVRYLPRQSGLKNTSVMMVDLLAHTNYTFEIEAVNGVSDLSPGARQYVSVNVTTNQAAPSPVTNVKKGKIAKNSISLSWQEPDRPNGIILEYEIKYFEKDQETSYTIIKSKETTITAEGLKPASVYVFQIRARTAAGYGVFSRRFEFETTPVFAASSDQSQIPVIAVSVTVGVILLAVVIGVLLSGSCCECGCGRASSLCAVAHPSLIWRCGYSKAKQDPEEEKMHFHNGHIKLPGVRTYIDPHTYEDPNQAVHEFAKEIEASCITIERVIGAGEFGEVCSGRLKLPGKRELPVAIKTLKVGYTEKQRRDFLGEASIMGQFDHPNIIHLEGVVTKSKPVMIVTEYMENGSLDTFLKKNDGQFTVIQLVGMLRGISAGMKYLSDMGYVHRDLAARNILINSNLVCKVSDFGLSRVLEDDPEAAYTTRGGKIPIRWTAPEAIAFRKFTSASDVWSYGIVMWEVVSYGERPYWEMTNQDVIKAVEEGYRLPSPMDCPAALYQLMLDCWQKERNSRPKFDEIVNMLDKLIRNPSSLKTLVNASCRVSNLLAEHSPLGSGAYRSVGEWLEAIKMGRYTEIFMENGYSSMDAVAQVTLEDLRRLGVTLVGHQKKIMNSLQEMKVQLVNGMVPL

[5] = target: Ephrin type-A receptor 5 (Homo sapiens) (UniProt P54756); conditions: at 10 µM
[6] = target: Ephrin type-A receptor 7 (Homo sapiens) (UniProt Q15375); conditions: at 1 µM
Ephrin type-A receptor 7 (Homo sapiens), sequence (Q15375 28-998 limits assumed): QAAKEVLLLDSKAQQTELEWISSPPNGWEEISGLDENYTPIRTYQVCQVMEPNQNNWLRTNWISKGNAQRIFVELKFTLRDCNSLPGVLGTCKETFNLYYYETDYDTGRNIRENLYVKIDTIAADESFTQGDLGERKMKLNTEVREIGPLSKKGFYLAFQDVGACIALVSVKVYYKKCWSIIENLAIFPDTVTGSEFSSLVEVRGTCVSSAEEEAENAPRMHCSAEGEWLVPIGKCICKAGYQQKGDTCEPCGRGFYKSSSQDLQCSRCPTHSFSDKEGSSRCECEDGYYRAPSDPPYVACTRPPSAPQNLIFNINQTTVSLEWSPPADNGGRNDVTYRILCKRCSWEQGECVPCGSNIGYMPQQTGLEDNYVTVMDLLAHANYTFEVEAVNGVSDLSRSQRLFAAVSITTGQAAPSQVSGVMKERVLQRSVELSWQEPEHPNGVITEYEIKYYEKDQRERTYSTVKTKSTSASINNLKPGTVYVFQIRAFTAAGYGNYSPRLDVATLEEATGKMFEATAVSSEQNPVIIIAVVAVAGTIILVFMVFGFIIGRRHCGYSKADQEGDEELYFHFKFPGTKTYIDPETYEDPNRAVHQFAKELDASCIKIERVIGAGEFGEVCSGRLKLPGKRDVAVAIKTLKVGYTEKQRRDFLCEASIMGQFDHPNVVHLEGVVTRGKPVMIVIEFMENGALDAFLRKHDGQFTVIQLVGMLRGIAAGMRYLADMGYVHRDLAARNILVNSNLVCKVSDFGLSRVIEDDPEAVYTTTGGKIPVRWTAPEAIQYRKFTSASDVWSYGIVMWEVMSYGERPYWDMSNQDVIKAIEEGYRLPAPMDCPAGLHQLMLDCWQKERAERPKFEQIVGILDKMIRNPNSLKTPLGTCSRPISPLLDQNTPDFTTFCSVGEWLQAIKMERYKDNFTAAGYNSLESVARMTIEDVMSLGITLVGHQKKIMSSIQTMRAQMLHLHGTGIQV

[7] = target: Ephrin type-A receptor 7 (Homo sapiens) (UniProt Q15375); conditions: at 10 µM
[8] = target: T2, Ephrin type-A receptor 8 (Homo sapiens) (UniProt P29322); conditions: at 1 µM
T2 sequence (whole entry): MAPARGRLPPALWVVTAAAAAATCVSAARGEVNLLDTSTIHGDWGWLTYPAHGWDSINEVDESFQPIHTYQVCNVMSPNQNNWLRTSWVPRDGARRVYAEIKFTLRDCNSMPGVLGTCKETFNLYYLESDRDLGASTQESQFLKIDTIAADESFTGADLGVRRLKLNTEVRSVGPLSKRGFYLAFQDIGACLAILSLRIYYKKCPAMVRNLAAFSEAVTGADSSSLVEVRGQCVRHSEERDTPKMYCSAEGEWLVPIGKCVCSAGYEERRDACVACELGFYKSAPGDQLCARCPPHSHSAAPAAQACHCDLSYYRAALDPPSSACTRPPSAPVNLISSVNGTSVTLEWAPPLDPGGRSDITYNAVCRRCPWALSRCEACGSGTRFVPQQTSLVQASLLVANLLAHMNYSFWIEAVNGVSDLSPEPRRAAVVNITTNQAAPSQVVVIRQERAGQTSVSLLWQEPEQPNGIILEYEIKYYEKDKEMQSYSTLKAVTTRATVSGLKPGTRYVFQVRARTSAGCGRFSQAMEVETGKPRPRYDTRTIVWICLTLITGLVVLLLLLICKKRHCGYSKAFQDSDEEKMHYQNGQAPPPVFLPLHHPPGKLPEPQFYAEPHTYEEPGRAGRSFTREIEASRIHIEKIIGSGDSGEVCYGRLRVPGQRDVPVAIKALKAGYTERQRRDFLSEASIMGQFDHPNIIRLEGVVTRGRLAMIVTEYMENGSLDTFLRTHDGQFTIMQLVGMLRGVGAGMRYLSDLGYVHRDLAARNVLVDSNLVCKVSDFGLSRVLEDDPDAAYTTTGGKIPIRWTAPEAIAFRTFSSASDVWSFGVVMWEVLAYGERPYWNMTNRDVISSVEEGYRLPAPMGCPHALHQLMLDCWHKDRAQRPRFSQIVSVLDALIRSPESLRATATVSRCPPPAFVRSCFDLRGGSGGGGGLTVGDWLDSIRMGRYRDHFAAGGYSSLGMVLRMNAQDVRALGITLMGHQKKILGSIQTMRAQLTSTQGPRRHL

[9] = target: T2, Ephrin type-A receptor 8 (Homo sapiens); conditions: at 10 µM
[10] = target: T3, Ephrin type-B receptor 1 (Homo sapiens) (UniProt P54762); conditions: at 1 µM
T3 sequence (whole entry): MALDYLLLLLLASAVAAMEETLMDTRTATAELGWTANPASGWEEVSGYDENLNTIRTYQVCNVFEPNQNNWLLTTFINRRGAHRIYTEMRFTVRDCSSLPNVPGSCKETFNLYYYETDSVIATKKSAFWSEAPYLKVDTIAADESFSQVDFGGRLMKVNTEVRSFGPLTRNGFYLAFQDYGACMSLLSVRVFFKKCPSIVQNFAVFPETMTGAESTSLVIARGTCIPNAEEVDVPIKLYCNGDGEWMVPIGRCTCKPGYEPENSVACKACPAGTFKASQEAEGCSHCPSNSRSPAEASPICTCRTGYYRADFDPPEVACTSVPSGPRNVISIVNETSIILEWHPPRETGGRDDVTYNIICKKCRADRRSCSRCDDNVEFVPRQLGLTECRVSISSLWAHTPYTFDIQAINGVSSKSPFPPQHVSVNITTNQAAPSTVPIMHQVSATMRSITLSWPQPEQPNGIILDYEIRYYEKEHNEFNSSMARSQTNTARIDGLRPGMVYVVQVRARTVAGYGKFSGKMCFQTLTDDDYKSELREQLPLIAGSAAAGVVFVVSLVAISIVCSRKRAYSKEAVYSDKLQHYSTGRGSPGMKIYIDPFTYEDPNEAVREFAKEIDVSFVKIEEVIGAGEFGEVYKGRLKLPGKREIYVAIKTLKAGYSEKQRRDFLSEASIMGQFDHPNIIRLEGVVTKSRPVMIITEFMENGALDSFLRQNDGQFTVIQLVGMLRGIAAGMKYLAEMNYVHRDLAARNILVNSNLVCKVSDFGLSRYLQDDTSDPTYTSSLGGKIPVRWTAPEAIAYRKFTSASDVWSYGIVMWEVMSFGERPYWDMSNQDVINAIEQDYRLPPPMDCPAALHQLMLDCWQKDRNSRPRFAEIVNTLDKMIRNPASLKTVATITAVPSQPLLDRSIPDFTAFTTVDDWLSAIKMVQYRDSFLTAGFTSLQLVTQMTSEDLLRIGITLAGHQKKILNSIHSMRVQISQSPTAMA

Question: How did the residual activity [1] turn out when `NC(=O)c1ccc2[nH]c(-c3ccc(Oc4ccc(Cl)cc4)cc3)nc2c1` was run?
Answer: 111%

Question: And the residual activity [2]?
Answer: 112%

Question: And the residual activity [3]?
Answer: 104%

Question: What about the residual activity [4] of the same molecule?
Answer: 114%

Question: What about the residual activity [5] of the same molecule?
Answer: 103%

Question: What about the residual activity [6] of the same molecule?
Answer: 94%

Question: What about the residual activity [7] of the same molecule?
Answer: 81%

Question: And the residual activity [8]?
Answer: 94%

Question: And the residual activity [9]?
Answer: 96%

Question: And the residual activity [10]?
Answer: 95%
